Inhibition data for 15 compounds are collected here from PubChem BioAssay AID2313 (Broad Institute, 2010).

In all, about 22,000 compounds went through this assay and about 460 (2.1%) were called active. Not shown: some 2% with an inconclusive outcome. The entries come from a sample that favours actives as a whole. A number with no mark means an inactive call.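 The calls were made as follows: active = mean inhibition across valid replicates above about 65% (limit read from the data); inconclusive = mean under the limit, yet half or more replicates past it; inactive = the rest.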

A short description of the assay: Shh-driven Gli reporter inhibition – luminescence, Shh-LIGHT2 cells, Gli-luciferase, primary screen (AID 2313).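 Also: pathway switched on by Shh-conditioned medium diluted 1 in 25 in low serum.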 The settings on record: 30 h, active compounds read high.
As a reminder, the inhibition is the change of the read-out against control, counted positive when it falls. Turning to `c1ccc2c(c1)[I+]c1ccccc1-2`, the inhibition is 88.8% (active).
Take `CC(C)[C@@]1(NC(=O)[C@@H]2CC3c4cccc5[nH]cc(c45)C[C@H]3N(C)C2)O[C@@]2(O)[C@@H]3CCCN3C(=O)[C@H](Cc3ccccc3)N2C1=O` (stereo not given in full): the inhibition was 21.5%.
Consider `CCCCC/C=C\C/C=C\C/C=C\C/C=C\CCCCCC(=O)NCCO`, for which the inhibition is -36.6%.
Turning to `CC=C1CN2C3CC1C1(C(=O)OC)C2CC2(c4ccccc4N(C)C32)C1O` (stereo not given), the inhibition was 11.9%.
In the case of `CC(C)Nc1nc(Cl)nc(NC(C)C)n1` it was -55.8%.
Take `CC(C)c1c(CN(C)C(C)Cc2ccccc2)n(C)n(-c2ccccc2)c1=O` (stereo not given): the inhibition was -38.5%.
In the case of `C=CC(C)(C)c1cc2cc3c(cc2oc1=O)O[C@H](C(C)(C)O)C3` it was -36.2%; in that of `COc1c(C(C)C)cc2c(c1O)[C@@]1(C(=O)O)CCCC(C)(C)C1CC2` (stereo not given in full), -14.7%.
Take `CCCCC/C=C\C/C=C\C/C=C\CCCCCCC(=O)NCCO`: the inhibition is -2.94%.
In the case of `C[C@H]1CCC/C=C/C2C[C@H](O)C[C@H]2[C@H](O)/C=C\C(=O)O1` (stereo not given in full) it was 107% (active); in that of `CN(C)C(=O)Oc1cc(OC(=O)N(C)C)cc(C(O)CNC(C)(C)C)c1` (stereo not given), 33.4%; in that of `C[C@@H]1O[C@@H](O[C@@H]2C=C3CC[C@@H]4C(C[C@@H](O)[C@]5(C)[C@@H](c6ccc(=O)oc6)CC[C@]45O)[C@@]3(C)CC2)[C@H](O)[C@H](O)[C@H]1O[C@@H]1O[C@H](CO)[C@@H](O)[C@H](O)[C@H]1O` (stereo not given in full), -37.6%.
On to `O=C(c1ccccc1)C12CN3CN(CN(C3)C1)C2`, for which the inhibition is -5.62%.
In the case of `CCCCCCCCCCCCCC(=O)O[C@@H]1[C@@H](C)[C@@]2(O)[C@@H](C=C(CO)C[C@]3(O)C(=O)C(C)=C[C@@H]23)[C@@H]2C(C)(C)[C@]12OC(C)=O` it was 87% (active); in that of `COC(/C=C/CC/C=C/C(=O)O)C(O)C(C)C(O)/C(C)=C/C(C)C(=O)CCCC1CC(=O)NC(=O)C1` (stereo not given), -22.8%.
